An excerpt weighted towards active compounds, which were near 20% of everything screened.
Shiga inhibitor: Shiga toxin inhibition | AID 2315 | 9.2% of 290,000 active | Vero cells, Shiga toxin protein synthesis inhibition reporter | inhibition, % at 38.7 µM; in the data active = inhibition mostly above about 28%, no sharp cut-off; inactive = mostly below about 43%; note: 0% is about no effect
Pf growth 96h: inhibits malaria parasite growth, 96 h; P. falciparum luciferase reporter growth, 96 h; Potency, µM (highest dose often 28.7 µM), inactives show at the top dose activity change, negative = inhibition, usual class: inhibitors; 6.9% of 320,000 active; AID 504834; note: potency is the fitted concentration of half-maximal effect; % is set by controls: 0 for no effect and ±100 for the full control effect
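P. falciparum expressing integrated firefly luciferase, in erythrocytes at 2% hematocrit, 0.05% parasitemia, incubated with compounds 96 h at 37 C, 5% CO2. Growth inhibition read as loss of luminescence; two-generation exposure targets delayed-death apicoplast inhibitors.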
Pf growth 48h: P. falciparum growth inhibition at 48 hours (one generation) | P. falciparum luciferase growth in erythrocytes, 48 h | Potency, µM (series often up to 28.7 µM), without a hit: at the top dose activity change, negative = inhibition, most hits filed as inhibitors | 5.9% of 310,000 active | AID 504832; note: potency is the fitted concentration of half-maximal effect; % is set by controls: 0 for no effect and ±100 for the full control effect
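First compound was added to culture medium, then infected red cells at 0.1% parasitemia and 2% hematocrit (final). After incubation at 37 C under 5% CO2, luciferase detection reagent was dispensed and light output recorded.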
CHX counter: affects cycloheximide protein synthesis inhibition readout, counter-screen; cell reporter, cycloheximide protein synthesis inhibition counterscreen; 12% of 300,000 active; max response, %; in the data active = max response mostly above about 13%, no sharp cut-off; inactive = mostly below about 14%; note: read at 38.3 µM for the half of the compounds with a filed dose; 0% is about no effect
HCMV inh: blocks human cytomegalovirus replication; activity change, negative = inhibition, % at 57.5 µM; HFF cells, HCMV-luciferase reporter, 72 h; active compounds read low; 4.5% of 410,000 active; AID 1259415; in the data active = activity change below about -60%; inconclusive = no clear call, values can overlap the other calls; inactive = above about -39%; note: % is set by controls: 0 for no effect and ±100 for the full control effect
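Inhibition of viral replication was scored as loss of reporter luminescence in HFFs infected with HCMV-luciferase (MOI 1 PFU/cell) for 72 h; compounds tested at 2 doses, normalized to buffer and Salinomycin controls.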
The depositor's hits bear a star; i = inactive; ? = inconclusive; nt = not tested or not shown; + = active, no number. Unless noted, calls come from the whole dose curve; as a rule, active = well fitted inhibition curve with a large enough effect; inconclusive = small, poorly fitted or top-dose-only effect, or another doubt; inactive = no such curve, though single readings can be large or run the other way.

SMILES	Shiga inhibitor	Pf growth 96h	Pf growth 48h	CHX counter	HCMV inh
CCc1nn(CC(=O)N2CCN(c3cccc(C(F)(F)F)c3)CC2)c(=O)c2cccn12	nt	nt	nt	nt	0
FC(F)(F)c1cnc2c(c1)Nc1ccccc1S2	44	23%	23%	13*	?
COc1ccc(CNC(=O)c2ccc(Cn3cc(Br)cn3)o2)cc1	-11	38%	-14%	-1	22
CCCCSCc1[nH]c(=O)[nH]c1C(=O)CCCCC(=O)OCC	-5	-23%	-15%	1	107
CS(=O)(=O)N1CC(C(=O)NC2CC2)Oc2ccc(Cl)cc21 (stereo not given)	-19	?	-2%	-1	34
COc1ccc(S(=O)(=O)N2CCN(C(=O)C3CC3)CC2)cc1	-6	?	-9%	2	-4
N#Cc1ccccc1S(=O)(=O)N1CCN(c2nc(-c3ccccc3)nc3ccccc23)CC1	nt	nt	nt	nt	-22
O=c1ccc(Oc2nc(N3CCCCC3)nc(N3CCCCC3)n2)n[nH]1	12	3.7µM*	14%	-6	69
CCOC(=O)C1=C(c2ccccc2)N=c2s/c(=C\c3ccc(O)cc3)c(=O)n2C1c1cccs1 (stereo not given)	5	2.6µM*	2.9µM*	11	45
COc1ccc(-c2noc(CSc3nnc(-c4ccncc4)n3-c3ccc(C)cc3)n2)cc1	nt	nt	nt	nt	-27
CN(CC(=O)Nc1ccc(OC(F)(F)F)cc1)C(=O)c1ccc(N2CCCC2=O)cc1	nt	-21%	-15%	nt	-70*
O=C(/C=C/c1ccccc1Cl)c1ccc(O)cc1	54*	?	52%	29*	5
Cc1sc2nc3ccc(N4CCCCC4)nn3c(=O)c2c1C	68*	?	?	30*	-20
O=S(=O)(c1ccc(NCCCO)nc1)N1CCOCC1	nt	12%	?	nt	-7
O=C1C(=C2SCCCS2)CC/C1=C\c1ccc(F)cc1	79*	80%	4%	31*	-91*
COc1cc(OC)cc(C(=O)NCC(=O)Nc2ccc(C)c(Cl)c2)c1	20	-24%	-7%	4	16
CN(C)S(=O)(=O)N1CCc2ccccc21	-6	nt	-1%	-3	102
Cc1ccc(OCC(=O)Nc2sc3c(c2C(N)=O)CCCC3)c(C(C)(C)C)c1	nt	nt	nt	nt	-21
Cc1ccccc1C(=O)Nc1ccnn1C1CCN(C(=O)C2CCOC2)CC1 (stereo not given)	-5	211%	-16%	-1	-5
Cc1ccc(NC(=S)N/N=C/c2c(C)nn(-c3ccccc3)c2N2CCCC2)cc1	2	?	12µM*	0	19
O=C(N/N=C/c1ccccc1O)C1CC(=O)N(c2ccc(Cl)cc2)C1 (stereo not given)	-1	77%	12µM*	-2	-79*
Cc1csc(CN(C)C(=O)C2CCC(=O)N(CCCc3ccccc3)C2)n1 (stereo not given)	-12	?	4%	-2	11
COCCCNC(=O)c1oc2c(c1C)-c1nn(Cc3ccc(Cl)cc3)cc1CC2	nt	nt	nt	nt	-17
Cc1c(Cl)cccc1NC(=O)C(C)n1nnc2sc3c(c2c1=O)CCCC3 (stereo not given)	nt	nt	nt	nt	-11
O=C(Nc1cccc(O)c1)c1cccc(S(=O)(=O)Nc2cccc(O)c2)c1	nt	1.9µM*	1%	-2	-3
SMILES	Shiga inhibitor	Pf growth 96h	Pf growth 48h	CHX counter	HCMV inh
CCCN1CC(=O)N2C(c3cccc(OC)c3OC)c3[nH]c4ccccc4c3C[C@H]2C1=O (stereo not given in full)	-11	4.1µM*	9.3µM*	-2	76
CCOC(=O)c1cc(C)n(CC2CCC(C(=O)Nc3ccc(OCC)cc3)CC2)c1C (stereo not given)	nt	nt	nt	nt	-61*
Cc1cccc(NC(=O)NC(=O)c2ccccc2)n1	74*	203%	i	20	32
COc1cc(C(=O)N/N=C/c2cccc(Oc3ccccc3)c2)ccc1O	8	11%	20%	9	-78*
COc1cc2c3c(c1)c(C1=NC(=S)NC1=O)c(O)n3C(C)(C)C=C2C	-12	-27%	nt	21*	9
CCOc1cc(Cl)c(NC(=O)c2ccco2)cc1OCC	6	26%	-1%	-2	10
Cc1ccc(CNC(=O)c2cc(COc3c(F)cccc3F)on2)s1	21	-4%	30%	0	?
COc1cccc2cc(-c3csc(-c4ccc(Cl)cc4)n3)c(=O)oc12	nt	nt	nt	nt	3
N#Cc1cccc(NC(=O)CSc2nc3c(cc2C#N)N2CCC3CC2)c1	nt	nt	nt	nt	-83*
COc1ccc(C(=O)Nc2ccnn2C2CCN(C(=O)CCC(F)(F)F)CC2)cc1	42*	34%	22%	24*	109
COc1ccc(OCC(O)CNCCOc2ccccc2OC)c(C(C)(C)C)c1 (stereo not given)	-7	3.7µM*	4.7µM*	-4	-67*
Cc1noc(C)c1C(=O)Nc1cc(S(=O)(=O)N2CCCCC2)ccc1N(C)C	nt	-22%	?	nt	-10
Cc1nnc(SCC(=O)Nc2nc(-c3ccccc3)cs2)n1N	10	28%	0%	9	38
CCOc1ccccc1C=C1SC(=S)NC1=O	nt	nt	nt	nt	-14
Cn1cc(S(=O)(=O)N2CCCCCC2)cc1C(=O)NCc1ccc(F)cc1	nt	nt	nt	nt	8
COCCN=C1NN=C(c2ccc(NC(C)=O)cc2)CS1	1	?	?	-3	-67*
N#Cc1ccccc1OCC(=O)NCC1(N2CCCCC2)CCCCC1	-2	-3%	3.3µM*	5	18
O=C(NCC(=O)N1CCC2(CC1)NCCc1[nH]cnc12)c1ccc(F)cc1	1	0%	-8%	1	?
Cc1ccc(C(=O)CC(=O)c2ccccc2C)c(O)c1	39	?	?	20*	?
Fc1ccc(N2CCN(c3nc(-c4ccco4)cc(C(F)(F)F)n3)CC2)cc1	-5	-3%	8%	-5	-5
CCC1=C(OC(=O)N(CC)CC)N2C(=O)OC(=NCc3ccccc3)[C@]2(C)[C@H]2C1=CC[C@H]1C(=O)N(c3ccccc3)C(=O)[C@H]12	1	8.3µM*	7.4µM*	-4	-27

High-throughput results from PubChem.
